From PubChem BioAssay
In the library only some 8.6% were active in any assay of this set; here they are far more common.
Lassa entry = qHTS for Inhibitors of binding or entry into cells for Lassa Virus; Potency, µM (top dose mostly 49.2 µM), most hits filed as inhibitors; hit rate 4.1% among 18,000; Lassa virus pseudotyped entry inhibition, cell-based qHTS
Marburg entry = qHTS for Inhibitors of binding or entry into cells for Marburg Virus; Marburg virus pseudotype entry/binding inhibition, cell-based; Potency, µM (highest dose often 49.2 µM), most hits filed as inhibitors; hit rate 6.5% among 18,000; AID 720532, 2013
Numbers stand for hits; - = inactive; ? = inconclusive; . = no result given; ! = not active in a repeat; [ ] = remark or other dose. Calls come from the whole dose curve; tested in HEK293 cells.

SMILES	Lassa entry	Marburg entry
COc1ccccc1N1CCN(C[C@@H](C(=O)NC(C)(C)C)c2ccccc2)CC1	-	-
C[C@H]1C(C(=O)N2CCCC2)=Cc2[nH]c(=O)[nH]c2C=C1c1ccccc1	-[8.59 µM]	-[8.59 µM]
CC1(C)CN(Cc2ccccc2)C(=O)[C@@H]1CC(=O)Nc1ccc(Br)cc1	-	-
CC(C)(C)OC(=O)N1CCC[C@@H]1C(O)(c1ccccc1)c1ccccc1	-[8.59 µM]	-[8.59 µM]
COc1ccc(OC[C@@H]2CC3[C@@H](CC[C@@H](C)[C@H]3c3ccc(Br)cc3)C(=O)O2)cc1 (some centres undefined)	-[8.59 µM]	-[8.59 µM]
COc1cc(CO[C@H]2C=C[C@@H](c3ccccc3)O[C@H]2CO)cc(OC)c1	-[8.59 µM]	?
CCOC(=O)C1OC1C(=O)N[C@@H](CC(C)C)C(=O)NCCC(C)C (some centres undefined)	-	5.01µM
Fc1ccc(-c2c(-c3ccncc3)nc3n2CCS3)cc1	-	?
CCCCCCCCOC(=O)c1ccccc1C(=O)OCCCCCCCC	-	-
O=C1NC(=O)c2c1c1c3ccccc3n3c1c1c2c2ccccc2n1C1CCC3O1	?	1.1µM
CCCC=Cc1ccc(CN2C(C(C)C)C(=O)N(Cc3cn(CCC4OCCO4)nn3)CCS2(=O)=O)cc1 (centres undefined)	.	-
C=CCN1C(=O)[C@@]2(CC(C)=CC[C@@H](C)O2)c2ccccc21	-[8.59 µM]	-[8.59 µM]
CCN1C(=NCCc2ccc(Br)cc2)NC(c2ccccc2)C(C(=O)OC)=C1C (centres undefined)	-[8.59 µM]	?
C=C(CCN1C=C(C(=O)OCC)C(c2ccccc2)NC1=O)c1ccccc1 (centres undefined)	-[8.59 µM]	?
COC(=O)N1C(C)=Cc2ccccc2C1CC(C)=CC(C)=O (centres undefined)	-[8.59 µM]	-[8.59 µM]
O=C1N(Cc2ccc(Br)cc2)c2cccc(Br)c2[C@@]12O[C@H](COc1ccccc1)CC1=CCCC12 (some centres undefined)	-[8.59 µM]	-[8.59 µM]
Clc1ccc2c(c1)C(N1CCNCC1)=Nc1ccccc1O2	?	11.2µM!
COc1cccc(-c2cc(=O)c3cc(NC(=O)c4ccc(N(C)C)cc4)ccc3[nH]2)c1	?	4µM
COc1cccc2c1C(=O)c1c(O)c3c(c(O)c1C2=O)C[C@@](O)(C(C)=O)C[C@@H]3O[C@H]1C[C@H](N)[C@H](O)[C@H](C)O1	35µM!	?
CN(C)CC[C@@H](c1ccccc1)c1ccccn1	-	-
CCCCCCCC/C=C\CCCCCCCC(=O)N[C@@H](CO)Cc1ccc(O)cc1	28µM	?
CC(=O)OC1CCC2(C)C3=C(CCC2C1(C)C)[C@@]1(C)CCC(C(C)CCC=C(C)C)[C@@]1(C)CC3 (some centres undefined)	-	-
COc1cc(/C=C/C(=O)O[C@H]2CC[C@]34C[C@]35CC[C@]3(C)[C@@H]([C@H](C)CCC=C(C)C)CC[C@@]3(C)[C@@H]5CC[C@H]4C2(C)C)ccc1O	25.1µM!	-
O=C1CCCC=C1C(O)COCc1ccccc1 (centres undefined)	-[8.59 µM]	-[8.59 µM]
C[C@@H]1CC[C@H]2C(=O)N(Cc3cccc([N+](=O)[O-])c3)C[C@@H](O)CN2[C@@H]1c1ccc(Br)cc1	-[8.59 µM]	-[8.59 µM]
SMILES	Lassa entry	Marburg entry
C[C@@H]1CC2=CCCC2[C@]2(O1)C(=O)N(Cc1ccc(F)cc1)c1cccc(Br)c12 (some centres undefined)	-[8.59 µM]	-[8.59 µM]
Cc1ccc(S(=O)(=O)/C=C\C#N)cc1	16µM	10µM
CC(C)CCC[C@@H](C)[C@H]1CC(=O)C2=C3CC[C@H]4C[C@@H](O)CC[C@]4(C)[C@H]3CC[C@@]21C	-	-
NC[C@@H]1O[C@H](c2ccccc2)Cc2c1ccc(O)c2O	-	?
COc1cc2c(c(OC)c1OC)C1(c3ccccc3)CCCCCC1[C@@H]2NC(=O)C(F)(F)F (some centres undefined)	.	-[8.59 µM]
CCn1c(-c2nonc2N)nc2ccccc21	-	?
O=C1NC(=O)c2cc(Nc3ccccc3)c(Nc3ccccc3)cc21	11µM	?
C#CCNC(=O)[C@H]1C=C(OC)C(=O)C[C@H](c2ccccc2)[C@H]1C	-[8.59 µM]	-[8.59 µM]
NCc1ccc(-c2nc(-c3ccc(Cl)c(O)c3)c(-c3ccncc3)[nH]2)cc1	-	?
COc1cc(OC)c2ccc(=O)oc2c1C(CCN1CCOCC1)c1ccc2c(c1)OCO2 (centres undefined)	-	?
Fc1ccccc1-c1nc(-c2ccccc2)oc1NCc1ccccc1	-[8.59 µM]	-[8.59 µM]
CC[n+]1c(-c2ccccc2)c2cc(N)ccc2c2ccc(N)cc21	?	8.9µM
CC1O[C@@H](OC2CC(O)[C@@]3(CO)C4C(O)C[C@@]5(C)C(C6=CC(=O)OC6)CC[C@]5(O)C4CC[C@]3(O)C2)C(O)C(O)C1O (some centres undefined)	0.32µM	0.28µM
CC(C)(C)c1cc(/C=C(\C#N)C(N)=S)cc(C(C)(C)C)c1O	28.2µM	4.47µM
Nc1nc(Cl)nc2c1ncn2[C@@H]1O[C@H](CO)[C@@H](O)[C@@H]1F	?	2.51µM
COC[C@H]([C@@H](O)[C@@H](O)C(=O)NCC[C@@H](C)c1nc(/C=C/C[C@H]2OC3(C[C@H](O)[C@H]2C)OC([C@@H](C[C@@H](O)[C@@H](C)[C@@H](O)[C@@H](C)/C=C(C)/C(C)=C/C=C/C(C)=C\C#N)OC)[C@@H](OP(=O)(O)O)C3(C)C)co1)N(C)C (some centres undefined)	71µM	0.11µM
C[C@@H]1O[C@@H](O[C@H]2C[C@@H](O)[C@]3(CO)[C@@H]4C(CC[C@]3(O)C2)[C@@]2(O)CC[C@H](C3=CC(=O)OC3)[C@@]2(C)C[C@H]4O)[C@H](O)[C@H](O)[C@H]1O (some centres undefined)	0.32µM	?
CCc1cc2c(nc1CC)CCN(CCC(C)=NO[C@@H](C)c1cn([C@H](CO)Cc3ccccc3)nn1)C2	-[8.59 µM]	-[8.59 µM]
COc1ccccc1C(=O)N(Cc1cc2cc3c(cc2nc1N(C)C)OCO3)CC1CCCO1 (centres undefined)	11.2µM	12.6µM
O=C(O)c1cc(C(=O)O)c(C(=O)N(Cc2cccc(Oc3ccccc3)c2)[C@H]2CCCc3ccccc32)cc1C(=O)O	-	-
CCOc1ccc2nc3cc(N)ccc3c(N)c2c1	-	-
Cc1cc2oc(=O)cc(-c3ccccc3)c2c(C)c1-c1ccc(CO)cc1	11.2µM	-
Cc1cc(=O)oc2cc(NC(=O)C(CCCCN)NC(=O)C(CC3CCCCC3)NC(=O)OCC3c4ccccc4-c4ccccc43)ccc12 (centres undefined)	-	-
CN(C)c1ccc2c(-c3ccccc3)c3ccc(=[N+](C)C)cc-3oc2c1	3.2µM	2.5µM
